Laboratory results reported in PubChem BioAssay AID1347075 (National Center for Advancing Translational Sciences (NCATS), 2019).
The whole screen tested about 400,000 compounds, of which about 5,500 (1.4%) were called active. Where a call stands in place of a potency, no number is given. Roughly 9% stayed inconclusive and do not appear here. Calls come from the whole dose curve; as a rule, active = well fitted cell-killing curve with a large enough effect; inconclusive = small, poorly fitted or top-dose-only effect, or effect the other way; inactive = flat fitted curve, though single readings scatter. Many of the other results were omitted from the sample, so actives are more common in it than they were.
Potency is the fitted concentration of half-maximal effect.

Assay: qHTS assay for MDR1-selective chemotherapeutics: Primary screen using the parental adenocarcinoma cell KB-3-1; note: nearly all actives have a fitted effect of over 60% in size
Conditions: KB-3-1 viability, CellTiter-Glo ATP luminescence, 72 h; series mostly up to 46.1 µM
From the text: A prime difficulty in effectively treating cancer is the development of cellular resistance to multiple structurally unrelated anticancer drugs, a phenomenon known as multidrug resistance (MDR). […] Numerous strategies to overcome P-gp-mediated MDR have been explored, including the design of drugs that evade recognition and efflux, and development of inhibitors to block efflux and restore drug accumulation. […] An alternative approach is to exploit resistance by identifying drugs that target MDR cells over the non-resistant parental cells from which they were selected. […] The development of MDR1-selective agents represents a new strategy for resolving multidrug resistance, as it remains a long-standing clinical challenge for cancer chemotherapy.
Our goal is to identify compounds that selectively kill P-gp-expressing MDR cells. We will identify MDR1-selective compounds by comparing toxicity of compounds in the screening library against parental, drug-naive (KB-3-1) adenocarcinoma cells as well as their drug-selected MDR sub-line (KB-V1). The differential toxicity of compounds against these two cell lines will be used to identify MDR1-selective compounds, whose cytotoxicity is potentiated, rather than diminished, by P-gp expression. This assay will be utilized to conduct a quantitative high-throughput screen (qHTS) in collaboration with the NIH Chemical Genomics Center to identify selective agents, and probe hits arising from the screen will be validated using secondary assays and characterized through a well-established follow-up research program. This screen was run against the entire NCGC library collection of about 400,000 compounds.
NIH Molecular Libraries Probe Production Network [MLPCN]
NIH Chemical Genomics Center [NCGC]
PI: Michael Gottesman PhD, National Cancer Institute, NIH
Briefly, 5 microL of media containing either KB-3-1 cells (columns 1-2, 4-48) are dispensed into Greiner white, treated solid-bottom 1536-well assay plates (media-only control is added to column 3). Compounds are then transferred via Kalypsys pin tool equipped with 1536-pin array (10 nL slotted pins, V&P Scientific, San Diego, CA). Following addition of compound, the plates are incubated at 37 degrees C for 72 hours. CellTiter-Glo (2.5 µL/well) is then added, and the plates are read in a ViewLux reader (Perkin-Elmer, clear luminescence filter, 1 second exposure, 1x binning) following a 10 minute incubation. All cells are dispensed in DMEM phenol-red free media containing 10% FBS.
Library plates were screened starting from the lowest and proceeding to the highest concentration. Vehicle-only plates, with DMSO being pin-transferred to columns 5-48, will be inserted uniformly at the beginning and the end of each library in order to monitor and record any shifts in the background, which can be affected by reagent dispensers or loss in enzyme activity over time. Screening data will be corrected, normalized, and concentration-effect relationships will be derived by using publicly-available NCGC, NCATS curve fitting algorithms (http://ncgc.nih.gov/pub/openhts).
With `C[C@]12CC[C@H](O)C[C@H]1CC[C@@H]1C2CC[C@]2(C)[C@@H](C3=CC(=O)OC3)[C@@H](O)C[C@]12O` (stereo not given in full) the Potency was 2.31 µM (active).
In the case of `C[C@]12CCC3C(CC[C@H]4C[C@@H](O)CC[C@]34C)C1CC[C@@H]2O` (stereo not given in full), the Potency is reported as “inactive”.
In the case of `c1ccc(N2Cc3ccccc3-n3nncc3C2)nc1`, the Potency is reported as “inactive”.
In the case of `CCOC(=O)CNC(=O)N1Cc2cc(N3CCCCC3)ccc2-n2nncc2C1`, the Potency is reported as “inactive”.
For `Cc1ccc(NC(=O)N(Cc2ccc3c(c2)OCO3)C2CCN(Cc3ccccc3)CC2)cc1F`, the Potency was “inactive”.
For `O=C(NCC1=C(c2ccc3ccccc3c2)C[C@@H]2CC[C@H]1N2Cc1ccco1)c1cccs1`, the Potency was “inactive”.
In the case of `COC1C(O)C(C)OC(OC2CCC3(C=O)C(CCC4C3CCC3(C)C(C5=CC(=O)OC5)CCC43O)C2)C1O` (stereo not given), the Potency is reported as 0.0058 µM (active).
For `S=C(NCCc1ccccc1)N1Cc2cc(N3CCOCC3)ccc2-n2nncc2C1`, the Potency was “inactive”.
In the case of `O=C1NCN(c2ccccc2)C12CCN(C(c1cccs1)c1nnnn1C1CCCCC1)CC2` (stereo not given), the Potency is reported as “inactive”.
For `CCCCn1c(O)c(C(CC)=NCc2ccco2)c(=O)[nH]c1=O`, the Potency was “inactive”.
For `CCOC(=O)[C@]12Cc3cc(OC)ccc3[C@H]1N(C(C)C)C(=O)c1ccccc12`, the Potency was 6.51 µM (active).
With `COc1cccc(C(c2nnnn2-c2ccc3c(c2)OCCO3)N2CCC3(CC2)C(=O)NCN3c2ccccc2)c1OC` (stereo not given) the Potency was “inactive”.
With `Cc1ccc(OC(=O)N(C)C[C@@H]2OCc3cnnn3CCCC(=O)N([C@H](C)CO)C[C@@H]2C)cc1` the Potency was “inactive”.
In the case of `CC(=O)NCC1=C(c2ccc3ccccc3c2)C[C@@H]2CC[C@H]1N2Cc1ccco1`, the Potency is reported as “inactive”.
With `CCOC(=O)[C@]12Cc3ccccc3[C@H]1N(C1CCCCC1)C(=O)c1cc(OC)ccc12` the Potency was 4.61 µM (active).
With `COc1ccc(NC(=O)N2Cc3ccccc3-n3nncc3C2)cc1` the Potency was “inactive”.
For `CCC(=NCCCO)c1c(O)n(-c2ccc(OC)cc2)c(=O)[nH]c1=O`, the Potency was “inactive”.
With `O=C(O)/C=C/c1ccc2c(c1)OCO2` the Potency was “inactive”.
For `O=c1[nH]c2ccccc2n1C1CCN(C(c2ccnc3ccccc23)c2nnnn2Cc2ccccc2)CC1` (stereo not given), the Potency was “inactive”.
In the case of `COC(=O)CN(CCCl)P1(=O)OCCCN1CCCl` (stereo not given), the Potency is reported as “inactive”.
With `COC(=O)C1=C(c2ccccc2)C[C@@H]2CC[C@H]1N2C(=O)NCc1ccco1` the Potency was “inactive”.
With `CCCCCCN=C(CC)c1c(O)n(CCCC)c(=O)[nH]c1=O` the Potency was 18.4 µM (active).
In the case of `CC(C)CN1Cc2cc(N3CCCCC3)ccc2-n2nncc2C1`, the Potency is reported as “inactive”.
In the case of `O=C(O)c1cc[c]([Sb](=[O])([OH])[OH])cc1[N+](=O)[O-]`, the Potency is reported as “inactive”.
In the case of `CCC(C)(O)C(=O)OC1C(=O)OC2CC3C(C)=CC(=O)C(O)C3(C)C3C4(O)OCC23C1C(C)C4O` (stereo not given), the Potency is reported as 0.291 µM (active).
In the case of `O=C1C2CCN(CC2)C1(CO)CO`, the Potency is reported as “inactive”.
With `CCn1cc(CN2CCCC(C(=O)c3cccc(C(F)(F)F)c3)C2)cn1` (stereo not given) the Potency was “inactive”.
In the case of `c1cc2c(c(NC3=NCCCS3)c1)CCCC2`, the Potency is reported as “inactive”.
For `C[C@H]1CN([C@@H](C)CO)C(=O)CCCn2nncc2CO[C@H]1CN(C)C(=O)Oc1cccc2ccccc12`, the Potency was “inactive”.
For `CCCCCCCCCCCCn1ccc(=N)cc1`, the Potency was 1.3 µM (active).
With `O=P(OC1=CCCCC1)(c1ccccc1)c1ccccc1` the Potency was “inactive”.
For `COc1cc(C(=O)N2Cc3ccc(Br)cc3-n3nncc3C2)cc(OC)c1OC`, the Potency was “inactive”.
For `ClCCN(CCCl)c1ccc(C=Nc2ccc(/C=C/c3ccnc4ccccc34)cc2)cc1`, the Potency was “inactive”.
For `Cc1nnc(NC(=O)c2cccn(Cc3cccc(F)c3)c2=O)s1`, the Potency was “inactive”.
For `C[C@]12CCC3C(CC[C@H]4C[C@@H](O)CC[C@]34C)C1C[C@@H](O)[C@H]2O` (stereo not given in full), the Potency was “inactive”.
For `COc1cc(Cn2c(N)c(C(=O)NCc3ccco3)c3nc4ccccc4nc32)cc(OC)c1OC`, the Potency was 23.1 µM (active).
In the case of `CCOC(=O)c1c(N)n(Cc2ccccc2)c2nc3ccccc3nc12`, the Potency is reported as “inactive”.
For `Cn1cc(/C=C/c2nc3ccccc3c(=O)n2-c2ccccc2)c2ccccc21`, the Potency was “inactive”.
In the case of `O=c1c2ccccc2[nH]c(=S)n1-c1cccc(Cl)c1`, the Potency is reported as “inactive”.
With `O=C(NC1CCCCC1)N1Cc2cc(N3CCCCC3)ccc2-n2nncc2C1` the Potency was “inactive”.
